# Data as given in PubChem BioAssay AID1159580 (chemical genetic matrix, 2015).
# The campaign covered roughly 5,500 compounds. About 2,000 (36%) were called active. Inconclusive results (about 18%) are left out. This is one part of the list. A number with no mark means an inactive call. No stated cut-off is given here; in the data, active means normalized growth mostly below about 0.91 (no sharp cut-off); inconclusive means no clear call, values can overlap the other calls; inactive means mostly above about 0.92.
# Test: chemical genetic growth profiling, strain panel (AID 1159580);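 further: tested at 20 µM; growth read once vehicle control cultures reached saturation at 30 °C; 1 = growth at the plate median or of vehicle wells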
# Conditions: growth OD
structure (smiles),measurement,setting,value
C=C[C@@](C)(O)CCC1C(=C)CCC2[C@@](C)(CO)CCC[C@]12C (some centres undefined),normalized growth,"S. cerevisiae deletion strains, locus YJR066W, strain TOR1, stronger effect = lower value",0.868
same,normalized growth,"S. cerevisiae deletion strains, locus YJR075W, strain HOC1, stronger effect = lower value",1.05
same,normalized growth,"S. cerevisiae deletion strains, locus YKL009W, strain mrt4, stronger effect = lower value",0.776 (active)
same,normalized growth,"S. cerevisiae deletion strains, locus YKL068W, stronger effect = lower value",1.02
same,normalized growth,"S. cerevisiae deletion strains, locus YKL085W, strain MDH1 (second series), stronger effect = lower value",0.994
same,normalized growth,"S. cerevisiae deletion strains, locus YKL085W, strain MDH1, stronger effect = lower value",0.994
same,normalized growth,"S. cerevisiae deletion strains, locus YKL160W, strain elf1, stronger effect = lower value",0.966
same,normalized growth,"S. cerevisiae deletion strains, locus YKL190W, strain CNB1, stronger effect = lower value",1.06
same,normalized growth,"S. cerevisiae deletion strains, locus YKR001C, strain vps1, stronger effect = lower value",1
same,normalized growth,"S. cerevisiae deletion strains, locus YKR026C, strain gcn3, stronger effect = lower value",1.08
same,normalized growth,"S. cerevisiae deletion strains, locus YKR091W, strain srl3, stronger effect = lower value",1.07
same,normalized growth,"S. cerevisiae deletion strains, locus YLL001W, strain dnm1, stronger effect = lower value",0.935
same,normalized growth,"S. cerevisiae deletion strains, locus YLL026W, stronger effect = lower value",1.03
same,normalized growth,"S. cerevisiae deletion strains, locus YLL041C, strain sdh2, stronger effect = lower value",1.08 [resistant] (active)
same,normalized growth,"S. cerevisiae deletion strains, locus YLR027C, strain aat2, stronger effect = lower value",0.997
same,normalized growth,"S. cerevisiae deletion strains, locus YLR039C, strain RIC1, stronger effect = lower value",0.868
same,normalized growth,"S. cerevisiae deletion strains, locus YLR058C, strain SHM2, stronger effect = lower value",1
same,normalized growth,"S. cerevisiae deletion strains, locus YLR102C, strain apc9, stronger effect = lower value",1.05
same,normalized growth,"S. cerevisiae deletion strains, locus YLR113W, strain HOG1, stronger effect = lower value",0.891
same,normalized growth,"S. cerevisiae deletion strains, locus YLR221C, strain rsa3, stronger effect = lower value",0.982
same,normalized growth,"S. cerevisiae deletion strains, locus YLR258W, strain gsy2, stronger effect = lower value",1
same,normalized growth,"S. cerevisiae deletion strains, locus YLR262C, strain YPT6 (second series), stronger effect = lower value",0.733 (active)
same,normalized growth,"S. cerevisiae deletion strains, locus YLR268W, strain sec22, stronger effect = lower value",0.959
same,normalized growth,"S. cerevisiae deletion strains, locus YLR320W, strain mms22, stronger effect = lower value",0.98
same,normalized growth,"S. cerevisiae deletion strains, locus YLR330W, strain CHS5, stronger effect = lower value",1.05
same,normalized growth,"S. cerevisiae deletion strains, locus YLR342W, strain FKS1 (second series), stronger effect = lower value",0.883
same,normalized growth,"S. cerevisiae deletion strains, locus YLR342W, strain FKS1, stronger effect = lower value",0.999
same,normalized growth,"S. cerevisiae deletion strains, locus YLR357W, strain rsc2, stronger effect = lower value",1.16 [resistant] (active)
same,normalized growth,"S. cerevisiae deletion strains, locus YLR370C, strain arc18, stronger effect = lower value",1.04
same,normalized growth,"S. cerevisiae deletion strains, locus YLR371W, strain rom2, stronger effect = lower value",1.12 [resistant] (active)
same,normalized growth,"S. cerevisiae deletion strains, locus YLR384C, strain iki3, stronger effect = lower value",1.09 [resistant] (active)
same,normalized growth,"S. cerevisiae deletion strains, locus YLR418C, strain cdc73, stronger effect = lower value",1.07
same,normalized growth,"S. cerevisiae deletion strains, locus YML016C, strain PPZ1, stronger effect = lower value",1.04
same,normalized growth,"S. cerevisiae deletion strains, locus YML032C, strain rad52, stronger effect = lower value",0.912
same,normalized growth,"S. cerevisiae deletion strains, locus YML120C, strain ndi1, stronger effect = lower value",0.974
same,normalized growth,"S. cerevisiae deletion strains, locus YML124C, strain tub3, stronger effect = lower value",1.04
same,normalized growth,"S. cerevisiae deletion strains, locus YMR058W, strain fet3, stronger effect = lower value",0.992
same,normalized growth,"S. cerevisiae deletion strains, locus YMR078C, strain ctf18, stronger effect = lower value",1.05
same,normalized growth,"S. cerevisiae deletion strains, locus YMR125W, strain sto1, stronger effect = lower value",1.13 [resistant] (active)
same,normalized growth,"S. cerevisiae deletion strains, locus YMR129W, stronger effect = lower value",1.06
same,normalized growth,"S. cerevisiae deletion strains, locus YMR205C, strain PFK2, stronger effect = lower value",0.969
same,normalized growth,"S. cerevisiae deletion strains, locus YMR223W, strain ubp8, stronger effect = lower value",0.995
same,normalized growth,"S. cerevisiae deletion strains, locus YMR231W, strain pep5, stronger effect = lower value",1.05
same,normalized growth,"S. cerevisiae deletion strains, locus YMR263W, strain SAP30, stronger effect = lower value",1.07
same,normalized growth,"S. cerevisiae deletion strains, locus YMR307W, strain GAS1, stronger effect = lower value",0.91
same,normalized growth,"S. cerevisiae deletion strains, locus YNL067W, strain RPL9B, stronger effect = lower value",0.979
same,normalized growth,"S. cerevisiae deletion strains, locus YNL071W, strain lat1, stronger effect = lower value",1
same,normalized growth,"S. cerevisiae deletion strains, locus YNL153C, strain GIM3, stronger effect = lower value",0.971
same,normalized growth,"S. cerevisiae deletion strains, locus YNL183C, strain NPR1, stronger effect = lower value",0.842
same,normalized growth,"S. cerevisiae deletion strains, locus YNL209W, strain ssb2, stronger effect = lower value",0.984
same,normalized growth,"S. cerevisiae deletion strains, locus YNL233W, strain BNI4, stronger effect = lower value",1.07
same,normalized growth,"S. cerevisiae deletion strains, locus YNL248C, strain rpa49, stronger effect = lower value",0.983
same,normalized growth,"S. cerevisiae deletion strains, locus YNL250W, strain rad50, stronger effect = lower value",0.995
same,normalized growth,"S. cerevisiae deletion strains, locus YNL271C, strain bni1, stronger effect = lower value",1
same,normalized growth,"S. cerevisiae deletion strains, locus YNL298W, strain CLA4, stronger effect = lower value",0.88 (active)
same,normalized growth,"S. cerevisiae deletion strains, locus YNL307C, strain MCK1, stronger effect = lower value",1.03
same,normalized growth,"S. cerevisiae deletion strains, locus YNL322C, strain KRE1 (second series), stronger effect = lower value",0.933
same,normalized growth,"S. cerevisiae deletion strains, locus YNR049C, strain mso1, stronger effect = lower value",1.06
same,normalized growth,"S. cerevisiae deletion strains, locus YNR052C, strain pop2, stronger effect = lower value",0.929
same,normalized growth,"S. cerevisiae deletion strains, locus YOL006C, strain TOP1, stronger effect = lower value",0.948
same,normalized growth,"S. cerevisiae deletion strains, locus YOL012C, strain htz1",1.69
same,normalized growth,"S. cerevisiae deletion strains, locus YOL147C, strain pex11, stronger effect = lower value",1.04
same,normalized growth,"S. cerevisiae deletion strains, locus YOR001W, strain rrp6, stronger effect = lower value",0.986
same,normalized growth,"S. cerevisiae deletion strains, locus YOR061W, strain CKA2, stronger effect = lower value",0.955
same,normalized growth,"S. cerevisiae deletion strains, locus YOR069W, strain VPS5, stronger effect = lower value",1.02
same,normalized growth,"S. cerevisiae deletion strains, locus YOR070C, strain gyp1, stronger effect = lower value",0.982
same,normalized growth,"S. cerevisiae deletion strains, locus YOR080W, strain dia2, stronger effect = lower value",1.01
same,normalized growth,"S. cerevisiae deletion strains, locus YOR083W, strain WHI5, stronger effect = lower value",0.939
same,normalized growth,"S. cerevisiae deletion strains, locus YOR106W, strain vam3, stronger effect = lower value",0.933
same,normalized growth,"S. cerevisiae deletion strains, locus YOR136W, strain idh2, stronger effect = lower value",1.01
same,normalized growth,"S. cerevisiae deletion strains, locus YOR144C, strain elg1, stronger effect = lower value",0.989
same,normalized growth,"S. cerevisiae deletion strains, locus YOR184W, strain ser1, stronger effect = lower value",0.679 (active)
same,normalized growth,"S. cerevisiae deletion strains, locus YOR231W, strain MKK1, stronger effect = lower value",0.85 (active)
same,normalized growth,"S. cerevisiae deletion strains, locus YOR265W, strain rbl2, stronger effect = lower value",1.03
same,normalized growth,"S. cerevisiae deletion strains, locus YOR270C, strain vph1, stronger effect = lower value",0.839
same,normalized growth,"S. cerevisiae deletion strains, locus YOR290C, strain snf2, stronger effect = lower value",0.916
same,normalized growth,"S. cerevisiae deletion strains, locus YOR316C, strain cot1, stronger effect = lower value",1.06
same,normalized growth,"S. cerevisiae deletion strains, locus YPL051W, strain arl3, stronger effect = lower value",0.935
same,normalized growth,"S. cerevisiae deletion strains, locus YPL078C, strain atp4, stronger effect = lower value",0.939
same,normalized growth,"S. cerevisiae deletion strains, locus YPL106C, strain sse1, stronger effect = lower value",1.22 [resistant] (active)
same,normalized growth,"S. cerevisiae deletion strains, locus YPL240C, strain hsp82, stronger effect = lower value",1.06
same,normalized growth,"S. cerevisiae deletion strains, locus YPL241C, strain CIN2, stronger effect = lower value",1.07 [resistant] (active)
same,normalized growth,"S. cerevisiae deletion strains, locus YPL256C, strain CLN2, stronger effect = lower value",0.915
same,normalized growth,"S. cerevisiae deletion strains, locus YPR119W, strain clb2, stronger effect = lower value",1.07 [resistant] (active)
same,normalized growth,"S. cerevisiae deletion strains, locus YPR141C, strain kar3, stronger effect = lower value",1.07
same,normalized growth,"S. cerevisiae deletion strains, locus YPR163C, strain tif3, stronger effect = lower value",0.977
same,normalized growth,"S. cerevisiae deletion strains, locus YPR167C, strain met16, stronger effect = lower value",1.01
same,normalized growth,"S. cerevisiae deletion strains, strain wtn01, stronger effect = lower value",0.945
same,normalized growth,"S. cerevisiae strains, strain wild type, stronger effect = lower value",1
